# Shown are actives, neighbours in structure and some others; about 12% of the full set was active somewhere.
# HP1b binding inh: HTS for Inhibitors of HP1-beta Chromodomain Interactions with Methylated Histone Tails | 390,000 compounds, 0.56% hits | AlphaScreen HP1-beta / biotin-H3K9me3 peptide binding | Potency, µM (doses to about 114 µM), most hits filed as inhibitors | Chromobox protein homolog 1 (Homo sapiens), P83916 | AID 540317, 2011; note: nearly all actives have a fitted effect of over 70% in size
#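 AlphaScreen: HP1-beta (50 nM) preformed 30 min with biotin-H3(1-18)K9me3 peptide (50 nM) in PBS pH 7.4, 0.01% Tween-20. Compound added for 30 min at RT, then streptavidin donor/nickel chelate acceptor beads (10 ug/mL) for 30 min.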
# PI5P4Ka inh: qHTS for Inhibitors of phosphatidylinositol 5-phosphate 4-kinase (PI5P4K); Phosphatidylinositol 5-phosphate 4-kinase type-2 alpha (Homo sapiens), P48426; PI5P4Kalpha enzyme, ADP-Glo luminescence, 60 min; stronger effect = lower value; max response, %; 330,000 compounds, 1.2% hits; AID 652105, 2013; active = max response of -50% or lower; inconclusive = between -30% and -50%; inactive = -30% or higher; note: value at the top dose of about 77 µM
#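 Quantitative HTS of the MLSMR library against PI5P4Kalpha with substrate. ATP added last at 5 microM final; room temperature, 60 minutes. Remaining ATP depleted, ADP converted and read as luminescence.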
# BAZ2B block: qHTS Assay for Inhibitors of BAZ2B; Bromodomain adjacent to zinc finger domain protein 2B (Homo sapiens), Q9UIF8; 360,000 compounds, 4.4% hits; AID 504333, 2011; AlphaScreen BAZ2B-H3K14Ac peptide displacement; Potency, µM (doses to about 114 µM), usual class: inhibitors; note: nearly all actives have a fitted effect of over 60% in size
#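 AlphaScreen luminescence quantifies BAZ2B engagement of H3K14Ac peptide; the protein and biotinylated peptide are both at 50 nM final, buffer PBS pH 7.4 with 0.01% Tween-20, all steps at room temperature.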
# JMJD2A Tudor: qHTS Assay for Inhibitors of JMJD2A-Tudor Domain | Lysine-specific demethylase 4A (Homo sapiens), O75164 | AlphaScreen JMJD2A-Tudor / H3K4me3 peptide binding | Potency, µM (titrated, usually from 114 µM), most hits filed as inhibitors | 390,000 compounds, 4.4% hits; note: nearly all actives have a fitted effect of over 50% in size
# G9a inh: qHTS Assay for Inhibitors of Histone Lysine Methyltransferase G9a; Potency, µM (doses to about 102 µM), actives largely listed as inhibitors; Histone-lysine N-methyltransferase EHMT2 (Homo sapiens), Q96KQ7; 350,000 compounds, 8.8% hits; G9a H3K9 monomethylation, AlphaScreen, 2 h; note: nearly all actives have a fitted effect of over 75% in size
#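 Readings reflect AlphaScreen signal from monomethyl-H3K9 antibody detection. HMT at 20 nM; substrate b-H3K9 500 nM; cofactor SAM 20 uM; 2 h RT reaction; compounds tested as titrations in qHTS with 15 min preincubation.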
# PLK1 PBD inh: qHTS for Inhibitors of PLK1-PDB (polo-like kinase 1 - polo-box domain): Primary Screen | Plk1 PBD binding of FITC phosphopeptide, fluorescence polarization | 360,000 compounds, 2.8% hits | Potency, µM, hits mostly inhibitors; note: series mostly up to about 57 µM; nearly all actives have a fitted effect of over 65% in size
# Target sequence (P53350 whole entry, looked up, the tested form may be a part): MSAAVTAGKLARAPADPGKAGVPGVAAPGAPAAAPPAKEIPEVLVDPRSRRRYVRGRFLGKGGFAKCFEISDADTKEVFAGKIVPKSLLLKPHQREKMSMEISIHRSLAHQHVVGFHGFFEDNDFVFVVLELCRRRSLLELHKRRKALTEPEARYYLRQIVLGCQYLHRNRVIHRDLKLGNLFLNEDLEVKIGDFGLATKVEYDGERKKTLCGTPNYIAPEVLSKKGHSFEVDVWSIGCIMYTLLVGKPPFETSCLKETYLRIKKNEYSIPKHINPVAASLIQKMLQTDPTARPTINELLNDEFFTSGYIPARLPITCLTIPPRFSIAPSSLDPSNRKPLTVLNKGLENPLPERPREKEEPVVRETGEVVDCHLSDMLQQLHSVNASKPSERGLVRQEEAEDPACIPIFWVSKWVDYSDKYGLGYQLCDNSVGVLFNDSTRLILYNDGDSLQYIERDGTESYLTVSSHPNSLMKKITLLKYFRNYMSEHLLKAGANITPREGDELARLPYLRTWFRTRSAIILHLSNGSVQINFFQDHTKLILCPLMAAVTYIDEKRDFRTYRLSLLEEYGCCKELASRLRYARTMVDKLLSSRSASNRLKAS
# Numbers stand for hits; i = inactive; ? = inconclusive; nt = no result given; [ ] = another dose, or the depositor's remark. Unless noted, calls come from the whole dose curve; as a rule, active = well fitted curve in the direction sought with a large enough effect; inconclusive = small, poorly fitted or top-dose-only effect, or another doubt; inactive = no such curve, though single readings can be large; an effect the other way counts as inactive or inconclusive.
SMILES,HP1b binding inh,PI5P4Ka inh,BAZ2B block,JMJD2A Tudor,G9a inh,PLK1 PBD inh
COc1ccc(-c2ccc(CCC(=O)O)n2-c2ccccc2O)cc1,i,?,?,?,?,i
COc1ccc(N2CCN(S(=O)(=O)c3ccc4c(c3)CCCN4C(C)=O)CC2)cc1,i,nt,i,i,?,nt
CC1CC(C)(C)CC2(C1)NC(=O)N(CC(=O)Nc1ccc(N3CCCCC3)cc1)C2=O (stereo not drawn),?,i,?,?,45µM,i
CCCCCCCC/C=C\CCCCCCCCN,nt,nt,nt,nt,i[12.7 µM],nt
COc1cc(CN2CCC(Cc3ccccc3)CC2)cc(OC)c1OC,?,i,79µM,25µM,nt,i
CCCC[C@H]1CCCO[C@@](C(=O)NCCN2CCOCC2)(C(F)(F)F)C1,i,nt,nt,i,nt,nt
CCOC(=O)C1CCN(C2=NC(=O)/C(=C/c3ccc(Cl)cc3)S2)CC1,i,i,?,i,i,i
CC(C)=NNc1cnnc2ccc([N+](=O)[O-])cc12,nt,-68.9,nt,nt,nt,i
COC(=O)C1=C(C)NC(=O)/C1=C\c1ccc2c(c1)OCO2,i,i,i,i,nt,i
O=C1c2cccc3cccc(c23)C(c2nc3ccccc3[nH]2)N1C1CC1 (stereo not drawn),nt,i,nt,nt,nt,i
CCOC(=O)N1CCN(/[N+]([O-])=N/Oc2ccc([N+](=O)[O-])cc2[N+](=O)[O-])C(C)C1 (stereo not drawn),i,nt,nt,i,nt,nt
CC(=NNC(=S)Nc1cccc(Cl)c1)c1ccccn1,?,i,nt,25.1µM,nt,i
CC1(C)Cc2c(c(-c3ccco3)nc3sc4c(NCCN5CCOCC5)ncnc4c23)CO1,i,i,i,i,18µM,i
CN1C=C(C(F)(F)F)C=C/C1=C(\C#N)c1nnc2n1CCCCC2,i,nt,i,i,i,i
COc1ccc(-c2nn(-c3ccccc3)cc2/C=N/Nc2cccc(C(=O)O)c2)cc1,i,i,i,?,22.4µM,i
Cc1nn(C(C)C(=O)NC2C(=O)N3C(C(=O)O)=C(CSc4nnnn4C)CSC23)cc1Cl (stereo not drawn),i,i,?,i,?,i
Cc1ccc(C(=O)Nc2nc(-c3ccccn3)cs2)o1,i,i,18µM,50µM,?,i
CCOc1ccc(NC(=O)[C@@H](c2ccccc2)N2Cc3ccccc3C2=O)cc1,i,nt,i,i,i,nt
Cn1nnnc1SCC1=C(C(=O)O)N2C(=O)C(NC(=O)C(O)c3ccccc3)C2SC1 (stereo not drawn),nt,nt,nt,nt,i[2.33 µM],nt
Fc1ccc(NC(=S)NCc2cccnc2)cc1,i,i,i,i,i,i
Cc1ccc(NS(=O)(=O)c2ccc3c(c2)CCC(C)(C)O3)cc1C,nt,nt,nt,i,nt,nt
Cc1[nH]n(C(N)=S)c(=O)c1N=Nc1cccc(Cl)c1,i,i,i,i,40µM,?
Cc1cc(C)cc(N(C(=O)CNC(=O)c2ccco2)C(C(=O)NC2CCCC2)c2ccncc2)c1 (stereo not drawn),i,i,i,?,i,30µM
COC(=O)C1=C(C)NC(=O)/C1=C\c1cc(C)n(-c2ccccc2C)c1C,i,i,44.7µM,44.7µM,44.7µM,i
COc1ccc(C(=O)N(Cc2cc(OC)c(OC)c(OC)c2)C2CCS(=O)(=O)C2)cc1Cl (stereo not drawn),i,nt,i,i,i,nt
SMILES,HP1b binding inh,PI5P4Ka inh,BAZ2B block,JMJD2A Tudor,G9a inh,PLK1 PBD inh
O=C(CN1CCCC1)Nc1ccc(Br)cc1,?,i,50µM,13µM,4.5µM,i
CC(=O)Nc1ccc(NC(=O)c2ccccc2Nc2ccccc2)cc1,i,i,i,i,50µM,i
N#Cc1c(/N=C/c2ccccc2)oc(-c2ccccc2)c1-c1ccccc1,i,nt,i,i,?,i
CCc1ccc(S(=O)(=O)c2nnn3c2nc(NCc2ccccc2)c2cc(Cl)ccc23)cc1,i,nt,i,i,i,nt
CCOC(=O)c1c(NC(=O)C2CC2)sc(C)c1CC,i,i,i,i,?,i
CC(C)N(Cc1nc(-c2ccccc2)no1)C(=O)CSc1ccccc1,i,nt,i,i,i,15µM
Cc1ccc(-c2nn(CCC(=O)O)cc2/C=C\C(=O)c2ccc(Br)cc2)cc1,i,i,?,?,25.1µM,37.7µM
Nc1cccc2c1C(=O)N(CCOc1ccc(F)cc1)C2=O,i,i,i,i,i,i
CC(C)C(C(=O)Nc1ccccc1F)N1C(=O)c2ccccc2C1=O (stereo not drawn),i,i,nt,i,nt,i
Cc1cc(C)c2c(N)c3ccccc3nc2n1,i,nt,i,i,50µM,i
COCC(=O)/C=C1\Sc2ccccc2N1C,i,nt,i,i,i,i
S=C(Nc1cccnc1)Nc1cccc2cnccc12,i,i,nt,i,35µM,?
CC(C)c1ccc(C(C)NCCS(=O)(=O)c2ccc(Cl)cc2)cc1 (stereo not drawn),i,i,i,i,i,i
O=C(CC(c1ccccc1)(c1ccccc1)c1ccccc1)N[C@@H](Cc1ccccc1)C(=O)O,i,i,i,i,i,i
O=C(O)CCc1ccc(-c2cccs2)n1NC(=O)c1ccc(Cl)cc1,i,nt,i,i,i[12.7 µM],i
Nc1ccc2c(c1)OCCOCCOCCOCCOCCO2,i,i,i,i,14.1µM,i
O=C1CC(SC2=NCCS2)C(=O)N1c1ccc(Br)cc1 (stereo not drawn),i,i,i,i,45µM,i
Cc1cc(F)ccc1NC(=O)C(c1ccccc1)N1Cc2ccccc2C1=O (stereo not drawn),i,nt,i,i,i,nt
CC(C)(Oc1ccc(Cl)cc1)C(=O)Nc1nnc2n1CCS2,i,nt,?,79µM,i,nt
CCOC(=O)C1=C(C)OC(N)=C(C#N)C1c1cc2ccccc2nc1N1CCCCC1 (stereo not drawn),i,i,i,i,11µM,?
CC(=NNS(=O)(=O)c1ccc(C)cc1)c1ccncc1,nt,i,nt,nt,nt,i
COc1ccc(Cn2c(-c3ccc(OC)cc3)n[nH]c2=S)cc1,i,i,i,?,2.8µM,?
O=C1CCSc2ccc(S(=O)(=O)Nc3ccc(Cl)c(C(F)(F)F)c3)cc2N1,i,nt,i,i,i,nt
Cc1cccc(C)c1NC(=O)CCCSc1nnc(N)s1,i,i,i,i,50µM,i
NS(=O)(=O)c1ccc(NS(=O)(=O)c2cccs2)cc1,i,nt,i,i,i[12.7 µM],i
COc1cc(NCc2ccc3nc(N)nc(N)c3c2C)cc(OC)c1OC,nt,nt,nt,nt,10µM,nt

# Source: PubChem BioAssay (National Center for Advancing Translational Sciences (NCATS))
